BL2 CD40 inh = CD40 pathway inhibition in BL2 cells; inhibition, % at 10 µM; 83,000 compounds, 0.94% hits; BL2 NF-kB luciferase reporter, CD40L-induced, 4 h;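 active = mean inhibition of at least 50% with a set share of replicates also reaching that level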
Of the large screens only hits and unclear results are named; the others gave an inactive call; ! = not confirmed by another sample; [ ] = another dose, or the depositor's remark. Shown is part of a subset that was picked to be rich in hits.

C[C@H]1CN([C@@H](C)CO)C(=O)Cc2cc(NC(=O)Cn3cnnn3)ccc2O[C@H]1CN(C)Cc1ccc(Oc2ccccc2)cc1	none
CO[C@H]1CN(C)C(=O)c2cc(NC(=O)CC(F)(F)F)ccc2OC[C@H](C)N(CC2CC2)C[C@H]1C	none
CN1C(=O)c2cc(NC(=O)C3CCCC3)ccc2OC[C@H]2O[C@@H](CC(=O)NCCc3ccncc3)CC[C@@H]21	none
O=C(c1ccc(F)cc1)N1C[C@@H]2N[C@H](C1)C2c1ccc(/C=C/c2ccccc2)cc1 (some centres undefined)	BL2 CD40 inh 50.1![25 µM]
CCc1cnc(N2[C@H](C#N)[C@H](c3ccc(C#Cc4ccccc4F)cc3)[C@@H]2CO)s1	none
O=C1S/C(=C\c2ccc(N3CCOCC3)o2)C(=O)N1Cc1ccc(F)cc1	BL2 CD40 inh 82.5
O=C(Nc1ccc(F)cc1)N1C[C@H]2[C@@H](c3ccccc31)[C@@H](CO)N2C(=O)Cc1ccccc1	none
CCC(=O)N[C@@H]1C=C[C@@H](CC(=O)NCC2CC2)O[C@H]1CO	none
O=C(Nc1ccc(F)cc1)N1C[C@@H]2N[C@H](C1)C2c1ccc(/C=C/c2ccccc2)cc1 (some centres undefined)	none
C[C@H](NC(=O)[C@H]1N[C@H]2c3ccc(C4=CCCC4)c(=O)n3C[C@H]2[C@@H]1CO)c1ccccc1	none
C[C@@H]1CCCCO[C@H](CN(C)C(=O)Nc2ccc(C(F)(F)F)cc2)[C@@H](C)CN([C@@H](C)CO)C(=O)c2cc(NS(=O)(=O)c3cn(C)cn3)ccc2O1	none
C/C=C/c1ccc([C@@H]2[C@H](CO)N(C(=O)CC)[C@H]2CNC(=O)CC2CC2)cc1	none
CCc1cnc(N2[C@H](C#N)[C@H](c3ccc(C#Cc4ccccc4F)cc3)[C@H]2CO)s1	BL2 CD40 inh 73[25 µM]
CC(C)NC(=O)N(C)C[C@@H]1Oc2c(cccc2N(C)C)C(=O)N(C)C[C@@H]1C	none
COc1cccc(CN2[C@H](CO)[C@@H]3c4ccccc4N(C(=O)c4cccnc4)C[C@@H]32)c1	none
O=C(Nc1ccccc1Cl)N1[C@@H]2CNC[C@H]1C2c1ccc(-c2ccccc2)cc1 (some centres undefined)	none
Cc1ccc(CN2C(=O)S/C(=C\c3ccccc3OCC(=O)O)C2=O)cc1	none
Nc1cccc2nc3ccccc3cc12	BL2 CD40 inh active
C/C=C/c1ccc(C2[C@@H]3CN(C(=O)Nc4ccccc4F)C[C@H]2N3)cc1 (some centres undefined)	none
COc1ccc(CN(CCC(c2ccccc2)C2CCOC(C)(C)C2)C(C)=O)cc1 (centres undefined)	none
CC(C)CC(=O)Nc1ncc([N+](=O)[O-])s1	none
O=C(/C=C/c1ccccc1)CC(O)(c1ccccc1)C(F)(F)C(F)F (centres undefined)	BL2 CD40 inh 56
CC(=O)N1C[C@@H]2C(c3ccc(Br)cc3)[C@H](C1)N2CC(F)(F)F (some centres undefined)	none
C[C@H]1CN(C)C(=O)Cc2cc(N)ccc2O[C@@H]1CN(C)C(=O)OC(C)(C)C	none
O=C(Nc1ccccc1F)N1C[C@H]2[C@@H](c3ccccc31)[C@H](CO)N2C(=O)C1CC1	none
Cn1cnc(CCNC(=O)C[C@H]2CC[C@@H]3[C@H](COC[C@@H](O)CN3C(=O)Nc3ccc(C(F)(F)F)cc3)O2)c1	none
Cn1ccc(=O)c2cc([N+](=O)[O-])ccc21	none
COc1ccc(C[C@@H]2CCn3nncc3COCCCNC2=O)cc1	none
O=C(c1nnsc1S(=O)(=O)c1ccc(Cl)cc1)N1CCOCC1	BL2 CD40 inh 96.6
CC(C)c1cn(CC[C@H]2CC[C@@H](NC(=O)C3CCCCC3)[C@H](CO)O2)nn1	none
Cc1ccc(S(=O)(=O)N2CC=C(N)N2)cc1	none
CCCCC(=O)Nc1ncc([N+](=O)[O-])s1	none
O=C1c2ccccc2S(=O)(=O)N1Cc1nc2ccccc2s1	BL2 CD40 inh 69.6
CC(=O)N(C)C[C@@H]1Oc2ccc(N(C)C)cc2CC(=O)N(C)C[C@@H]1C	none
CCCCNC(=O)C1(C)CCN1C(=O)c1ccc(C)c(F)c1 (centres undefined)	none
N#C[C@@H]1[C@H](c2ccc(C#Cc3ccccc3F)cc2)[C@@H](CO)N1C(=O)C1CCCC1	BL2 CD40 inh 94
Cc1ccc(S(=O)(=O)N(C)C[C@@H]2OCCCC[C@H](C)Oc3ccc(NC(=O)Nc4ccccc4)cc3C(=O)N([C@H](C)CO)C[C@H]2C)cc1	none
Cn1cnc(CCNC(=O)C[C@@H]2CC[C@@H]3[C@H](COC[C@@H](O)CN3C(=O)Nc3ccc(C(F)(F)F)cc3)O2)c1	BL2 CD40 inh 52[25 µM]
COc1cc2c(cc1OC)CN(CC(=O)NC(=O)NC(C)(C)C)CC2	none
COc1ccc2c3c([nH]c2c1)[C@@H](CO)N(Cc1cccc(F)c1)CC31CCN(C(C)=O)CC1	none
CCCCNC(=O)C1(C)CCN1C(=O)c1ccccc1Br (centres undefined)	none
N#C[C@H]1[C@@H](c2ccc(C#Cc3ccc(F)cc3)cc2)[C@H](CO)N1C(=O)C1CCCC1	none
COc1cccc(-c2ccc([C@@H]3[C@@H](C#N)N(C(=O)c4ccccn4)[C@@H]3CO)cc2)c1	none
Nc1nc2ccccc2cc1S(=O)(=O)c1ccccc1	none
O=C(Nc1nccs1)C1CC(=O)N(c2ccc(F)cc2)C1 (centres undefined)	none
O=C(N1CCOCC1)N1CCN(S(=O)(=O)c2ccc(Cl)cc2)C1	none
CO[C@H]1CN(C)C(=O)c2cc(NC(=O)NC3CCCCC3)ccc2OC[C@@H](C)N(CC2CCOCC2)C[C@@H]1C	none
Nc1nc(N)c2cc(CNc3ccc(Cl)c(Cl)c3)ccc2n1	BL2 CD40 inh 92
N#C[C@H]1[C@H](c2ccc(C#CC3CCCC3)cc2)[C@@H](CO)N1C(=O)Nc1ccc(F)cc1	none
N#Cc1cccc(-c2ccc(C3[C@@H]4CN(C(=O)C5CCOCC5)C[C@H]3N4)cc2)c1 (some centres undefined)	none
COc1cccc(-c2ccc([C@@H]3[C@H]4CNCC(=O)N4[C@H]3CO)cc2)c1	none
CNC[C@H]1Oc2ccc(NC(C)=O)cc2C(=O)N(C)C[C@@H]1C	none
CC(=O)N(C)C[C@@H]1Oc2ccc(NS(C)(=O)=O)cc2C(=O)N(C)C[C@H]1C	none
COc1ccc(C2C(=O)c3ccccc3C2=O)cc1	none
C[C@@H]1CN([C@@H](C)CO)C(=O)c2ccccc2-c2ccccc2CO[C@H]1CN(C)S(=O)(=O)c1cccs1	none
O=C(Nc1ccccc1)N1CCCCN2[C@@H](CO)[C@@H](c3ccc(Br)cc3)[C@@H]2C1	none
COCc1nnc(NC(=O)C2CC(=O)N(c3ccc(C)c(Cl)c3)C2)s1 (centres undefined)	none
CC(C)NC(=O)N1[C@H](C#N)[C@@H](c2ccc(C#CC3CCCC3)cc2)[C@H]1CO	none
O=C(C[C@@H]1C[C@H]2c3cc(NC(=O)NC4CCCC4)ccc3O[C@H]2[C@@H](CO)O1)NCc1cccnc1	none
O=C(C[C@@H]1C[C@H]2c3cc(NC(=O)NC4CCCCC4)ccc3O[C@H]2[C@H](CO)O1)NCC1CC1	none

High-throughput results deposited in PubChem by Broad Institute.
